In PubChem BioAssay (Tox21):
Where “and” joins values, the source holds several entries; their conditions need not be identical. Equal values may be shown once. Records with an inconclusive call do not appear. A call without a number means that no potency is given here. Where a structure was tested more than once in an assay, its records may differ in their call. Calls of active or inactive are those of the source. Unless noted, the call rests on the fitted dose curve; in most records, active means well fitted curve in the direction sought with a large enough effect in the repeat runs; inconclusive means weak or mixed curves; inactive means no such curve, though single readings can be large; an effect the other way counts as inactive or inconclusive.

Key:
[1] = qHTS assay to identify small molecule agonists of the peroxisome proliferator-activated receptor delta (PPARd) signaling pathway - cell viability counter screen (AID 743211); further: nearly all actives have a fitted effect of over 55% in size; further: potency means the concentration at half of the fitted maximal effect
Summary of the method: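 Multiplexed format: after the 2 h room-temperature LiveBLAzer B/G FRET step, CellTiter-Glo was added to the same wells. Luminescence after 30 min gave cell viability; compound exposure was 17 h at 37C.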

[2] = qHTS assay to identify small molecule antagonists of the peroxisome proliferator-activated receptor delta (PPARd) signaling pathway - cell viability counter screen (AID 743213); further: nearly all actives have a fitted effect of over 50% in size; further: potency means the concentration at half of the fitted maximal effect
Summary of the method: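 In this counter screen, HEK293H cells carrying a UAS-beta-lactamase reporter are co-treated with test compounds and 300 nM L165041 (final) for 17 h at 37 C; cell viability is quantified by CellTiter-Glo luminescence.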

[3] = qHTS assay to identify small molecule agonists of the farnesoid-X-receptor (FXR) signaling pathway - cell viability counter screen (AID 743218); further: nearly all actives have a fitted effect of over 45% in size; further: potency means the concentration at half of the fitted maximal effect
Summary of the method: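 Parallel cytotoxicity test: compound-treated (16 h, 37 C) HEK 293T FXR-bla reporter cells were lysed with CellTiter-Glo and luminescence recorded.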

[4] = qHTS assay to identify small molecule antagonists of the farnesoid-X-receptor (FXR) signaling pathway - cell viability counter screen (AID 743221; active means well fitted cell-killing curve with a large enough effect in the repeat runs, not every such curve was filed as active; further: nearly all actives have a fitted effect of over 50% in size; further: potency means the concentration at half of the fitted maximal effect)
Summary of the method: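 CellTiter-Glo, 30 min RT, luminescence; same wells as the LiveBLAzer FRET read. Cells: FXR-UAS-bla HEK 293T. Treatment: compound with chenodeoxycholic acid 50 uM final, 16 h at 37 C.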

[5] = target: Vitamin D3 receptor (Homo sapiens) (UniProt P11473); test: qHTS assay to identify small molecule agonists of the vitamin D receptor (VDR) signaling pathway (AID 743222; calls by dose curve)
Sequence of Vitamin D3 receptor (Homo sapiens) (P11473 whole entry, looked up): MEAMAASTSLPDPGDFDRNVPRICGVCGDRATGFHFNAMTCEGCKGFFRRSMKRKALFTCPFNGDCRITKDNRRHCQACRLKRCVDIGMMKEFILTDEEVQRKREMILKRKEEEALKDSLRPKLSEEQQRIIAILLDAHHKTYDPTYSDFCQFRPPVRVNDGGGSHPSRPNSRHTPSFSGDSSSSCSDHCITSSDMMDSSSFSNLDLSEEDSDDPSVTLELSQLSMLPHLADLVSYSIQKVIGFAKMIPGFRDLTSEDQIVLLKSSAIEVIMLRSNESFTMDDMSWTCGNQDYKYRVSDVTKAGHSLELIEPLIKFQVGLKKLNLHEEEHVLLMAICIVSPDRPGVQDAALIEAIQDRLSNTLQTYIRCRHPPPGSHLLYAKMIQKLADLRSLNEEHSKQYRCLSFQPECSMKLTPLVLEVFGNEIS
Summary of the method: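 In VDR-bla cells, compound-induced beta-lactamase expression is quantified by FRET substrate fluorescence. Treatment lasts 16 h at 37C; substrate develops 2 h at room temperature.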

[6] = target: Vitamin D3 receptor (Homo sapiens) (UniProt P11473); test: qHTS assay to identify small molecule antagonists of the vitamin D receptor (VDR) signaling pathway (AID 743223; active means well fitted inhibition curve with a large enough effect in the signal ratio in the repeat runs, not every such curve was filed as active; the % refers to the signal ratio)
Summary of the method: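 After VDR-bla cells are plated and left 4 h at 37C, DMSO-dissolved compounds and 3 nM (final) calcitriol agonist are added. Incubation continues 16 h at 37C; FRET beta-lactamase substrate then develops 2 h at room temperature.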

[7] = qHTS assay to identify small molecule agonists of the vitamin D receptor (VDR) signaling pathway - cell viability counter screen (AID 743224); further: nearly all actives have a fitted effect of over 50% in size; further: potency means the concentration at half of the fitted maximal effect
Summary of the method: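 Plated VDR-bla cells (4 h, 37C) received compound, incubated 16 h, then LiveBLAzer substrate 2 h RT; CellTiter-Glo added afterwards, luminescence read at 30 min.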

[8] = qHTS assay to identify small molecule antagonists of the vitamin D receptor (VDR) signaling pathway - cell viability counter screen (AID 743225); further: nearly all actives have a fitted effect of over 50% in size; further: potency means the concentration at half of the fitted maximal effect
Summary of the method: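 Cytotoxicity toward the VDR-bla HEK 293T line was scored by ATP-based CellTiter-Glo luminescence, read in the wells already used for the beta-lactamase readout after 16 h compound treatment under 3 nM 1-alpha,25-dihydroxyvitamin D3 stimulation.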

[9] = qHTS assay to identify small molecule agonists of the endoplasmic reticulum stress response signaling pathway (AID 1159516; active means well fitted activation curve with a large enough effect in the signal ratio in the repeat runs, not every such curve was filed as active; the % refers to the signal ratio)
Summary of the method: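 An ESRE-bla HeLa cell assay: compounds were pin-transferred from DMSO onto overnight-plated cells and left 5 hr at 37 C. Substrate was then loaded for 2 hr at room temperature before reading fluorescence at 460 nm and 530 nm.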

[10] = qHTS assay to identify small molecule agonists of the endoplasmic reticulum stress response signaling pathway - cell viability counter screen (AID 1159517; calls by dose curve; further: nearly all actives have a fitted effect of over 50% in size; further: potency means the concentration at half of the fitted maximal effect)
Summary of the method: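 CellTiter-Glo was added to wells already read for beta-lactamase FRET, and luminescence was recorded 30 min later. Cells: ESRE-bla HeLa, 1,500 per well, compound exposure 5 hr at 37 C.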

[11] = qHTS assay to identify small molecule antagonists of the retinoid-related orphan receptor gamma (ROR-gamma) signaling pathway - cell viability counter screen (AID 1159520); further: nearly all actives have a fitted effect of over 50% in size; further: potency means the concentration at half of the fitted maximal effect
Summary of the method: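 Tet-on ROR gamma CHO cells (1,000/well) were plated 4 hr, given compounds in DMSO for 2 hr at 37 C, then induced with 1 uM final doxycycline for 16 hr. Viability was read as ATP by CellTiter-Glo luminescence after 30 min.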

[12] = target: Nuclear receptor ROR-gamma (Homo sapiens) (UniProt P51449); test: qHTS assay to identify small molecule antagonists of the retinoid-related orphan receptor gamma (ROR-gamma) signaling pathway (AID 1159521; further: nearly all actives have a fitted effect of over 50% in size; further: potency means the concentration at half of the fitted maximal effect)
Summary of the method: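 Readout: ONE-Glo luciferase luminescence, 30 min at room temperature. System: Tet-on RORγ CHO, RORE-LUC. Sequence: compound 2 h, doxycycline 1 uM final, 16 h at 37 C.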

[13] = qHTS assay to identify small molecule agonists of the AP-1 signaling pathway - cell viability counter screen (AID 1159525; calls by dose curve; further: nearly all actives have a fitted effect of over 55% in size; further: potency means the concentration at half of the fitted maximal effect)
Summary of the method: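 ME-180 AP-1-bla, 2500 cells/well, Opti-MEM + 0.5% dialyzed FBS; overnight 37 °C; cpd 15-pt titration, 5 h 37 °C; CellTiter-Glo 30 min RT; luminescence read; normalised to TOAB and DMSO controls.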

[14] = qHTS assay to identify small molecule agonists of the AP-1 signaling pathway (AID 1159526; calls by dose curve)
[15] = target: Retinoic acid receptor RXR-alpha (Homo sapiens) (UniProt P19793); test: qHTS assay to identify small molecule agonists of the RXR signaling pathway (AID 1159527; calls by dose curve; further: nearly all actives have a fitted effect of over 35% in size)
Sequence of Retinoic acid receptor RXR-alpha (Homo sapiens) (P19793 whole entry, looked up): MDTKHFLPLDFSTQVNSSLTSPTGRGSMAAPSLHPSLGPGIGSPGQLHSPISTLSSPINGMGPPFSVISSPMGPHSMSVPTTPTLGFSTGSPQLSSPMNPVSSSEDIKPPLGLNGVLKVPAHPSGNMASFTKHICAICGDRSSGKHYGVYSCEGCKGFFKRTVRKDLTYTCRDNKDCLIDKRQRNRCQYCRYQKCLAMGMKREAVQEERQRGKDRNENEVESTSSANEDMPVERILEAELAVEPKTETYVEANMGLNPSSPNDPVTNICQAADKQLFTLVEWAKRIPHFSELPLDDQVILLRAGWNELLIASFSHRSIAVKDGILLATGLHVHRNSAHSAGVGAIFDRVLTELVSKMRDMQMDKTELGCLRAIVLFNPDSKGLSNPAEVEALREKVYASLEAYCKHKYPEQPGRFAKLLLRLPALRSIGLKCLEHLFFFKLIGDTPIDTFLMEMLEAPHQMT
Summary of the method: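 Reporter activation is measured as beta-lactamase activity via FRET substrate cleavage (emission 460/530 nm) in HEK 293T cells expressing an RXR-alpha-driven bla construct, following 16 hr compound exposure at 37 C.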

[16] = target: Peroxisome proliferator-activated receptor delta (Homo sapiens) (UniProt Q03181); test: qHTS assay to identify small molecule agonists of the peroxisome proliferator-activated receptor delta (PPARd) signaling pathway (AID 743212; calls by dose curve)
Sequence of Peroxisome proliferator-activated receptor delta (Homo sapiens) (Q03181 whole entry, looked up): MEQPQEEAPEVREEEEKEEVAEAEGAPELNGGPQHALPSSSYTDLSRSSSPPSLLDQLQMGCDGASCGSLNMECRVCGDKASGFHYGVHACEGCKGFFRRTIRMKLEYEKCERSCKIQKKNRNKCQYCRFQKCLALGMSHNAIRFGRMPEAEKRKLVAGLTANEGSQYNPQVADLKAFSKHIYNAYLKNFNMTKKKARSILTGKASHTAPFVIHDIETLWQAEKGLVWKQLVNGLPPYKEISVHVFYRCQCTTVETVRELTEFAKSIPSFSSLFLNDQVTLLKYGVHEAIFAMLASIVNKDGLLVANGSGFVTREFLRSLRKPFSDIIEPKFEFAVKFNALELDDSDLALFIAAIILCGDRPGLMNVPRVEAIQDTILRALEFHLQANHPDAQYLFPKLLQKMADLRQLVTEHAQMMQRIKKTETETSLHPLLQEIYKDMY
Summary of the method: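 A PPARd-bla HEK293H line with beta-lactamase under an Upstream Activator Sequence is treated with compounds at 37 C. Substrate loading for 2 h at room temperature precedes the fluorescence measurement.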

[17] = target: Peroxisome proliferator-activated receptor delta (Homo sapiens) (UniProt Q03181); test: qHTS assay to identify small molecule antagonists of the peroxisome proliferator-activated receptor delta (PPARd) signaling pathway (AID 743215; active means well fitted inhibition curve with a large enough effect in the signal ratio in the repeat runs, not every such curve was filed as active; the % refers to the signal ratio;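 further: cells stimulated with agonist L165041 at 300 nM final during compound exposure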; further: potency means the concentration at half of the fitted maximal effect)
Summary of the method: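 HEK293H UAS-bla, PPARd; agonist L165041 300 nM final with cpd in DMSO; 37 C 17 h; FRET substrate, RT 2 h; fluorescence intensity.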

[18] = target: Bile acid receptor (Homo sapiens) (UniProt Q96RI1); test: qHTS assay to identify small molecule agonists of the farnesoid-X-receptor (FXR) signaling pathway (AID 743220; active means well fitted activation curve with a large enough effect in the signal ratio in the repeat runs, not every such curve was filed as active; the % refers to the signal ratio)
Sequence of Bile acid receptor (Homo sapiens) (Q96RI1 whole entry, looked up): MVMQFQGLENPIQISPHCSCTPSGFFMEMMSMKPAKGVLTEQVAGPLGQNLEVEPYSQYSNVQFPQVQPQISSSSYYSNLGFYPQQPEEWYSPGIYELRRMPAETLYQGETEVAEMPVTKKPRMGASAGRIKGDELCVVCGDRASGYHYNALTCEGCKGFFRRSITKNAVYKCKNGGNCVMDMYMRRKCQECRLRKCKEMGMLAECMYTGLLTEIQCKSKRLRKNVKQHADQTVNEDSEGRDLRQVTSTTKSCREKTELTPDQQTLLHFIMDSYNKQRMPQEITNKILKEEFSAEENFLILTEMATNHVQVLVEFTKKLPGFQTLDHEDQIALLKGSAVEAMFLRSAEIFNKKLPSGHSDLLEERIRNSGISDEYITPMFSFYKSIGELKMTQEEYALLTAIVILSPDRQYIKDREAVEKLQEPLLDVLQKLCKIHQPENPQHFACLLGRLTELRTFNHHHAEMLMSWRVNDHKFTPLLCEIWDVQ
Summary of the method: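 Beta-lactamase reporter under UAS control in GeneBLAzer FXR HEK 293T cells (5000/well) measured with LiveBLAzer FRET substrate after 2 h at room temperature. Compound exposure lasted 16 h at 37C.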

Structure (SMILES) | Potency [1] | Potency [2] | Potency [3] | Potency [4] | Potency [5] | Potency [6] | Potency [7] | Potency [8] | outcome [9] | Potency [10] | Potency [11] | Potency [12] | Potency [13] | Potency [14] | Potency [15] | Potency [16] | Potency [17] | Potency [18]
CCCCC/C=C/CC1CC(=O)OC1=O (stereo not drawn) | inactive | inactive | inactive | inactive | inactive | inactive | inactive | inactive | inactive | inactive | inactive | inactive | inactive | inactive | inactive | – | – | –
Oc1ccc(Cl)cc1Cc1cc(Cl)ccc1O | 44.4 µM (active) and 30.9 µM (active) and 29.8 µM (active) | 25 µM (active) | 49 µM (active) | inactive | inactive | – | 11.2 µM (active) and 38.9 µM (active) | 28 µM (active) and 6.74 µM (active) | – | 54.9 µM (active) and inactive | 24.8 µM (active) | – | 55.9 µM (active) | – | inactive | inactive | 55.9 µM (active) and inactive | inactive
Cc1cc(OCCOCC[N+](C)(C)Cc2ccccc2)ccc1C(C)(C)CC(C)(C)C | 21.7 µM (active) and 11.9 µM (active) | 19.4 µM (active) | 17.3 µM (active) and 18.8 µM (active) | 54.6 µM (active) and 29.8 µM (active) | – | – | – | 13.7 µM (active) and 19 µM (active) | – | 19.4 µM (active) | 68.2 µM (active) and 29.8 µM (active) | 60.8 µM (active) and 29.8 µM (active) | 34.5 µM (active) and 26.8 µM (active) | – | – | – | – | inactive
Cc1occc(=O)c1OC(=O)C(C)C | inactive | – | inactive | inactive | inactive | – | inactive | inactive | inactive | inactive | inactive | inactive | inactive | inactive | inactive | inactive | inactive | –
CCCNC(C)C(=O)Nc1ccccc1C (stereo not drawn) | inactive | – | – | inactive | inactive | – | – | inactive | inactive | inactive | inactive | – | inactive | inactive | inactive | inactive | inactive | –
CCCCCC(=O)O[C@]1(C(C)=O)CC[C@H]2[C@@H]3CCC4=CC(=O)CC[C@]4(C)[C@H]3CC[C@@]21C | 48.6 µM (active) and 29.8 µM (active) | – | 43.4 µM (active) | – | – | – | – | 43.4 µM (active) and 23.9 µM (active) | – | inactive | 60.7 µM (active) | 27.1 µM (active) and 23.7 µM (active) | inactive | inactive | – | – | – | –
O=C1OC2(c3ccc(O)cc3Oc3cc(O)ccc32)c2ccccc21 | inactive | inactive | inactive | inactive | – | – | inactive | inactive | – | inactive | inactive | inactive | inactive | – | – | – | – | –
CCCOC(=O)c1cc(O)c(O)c(O)c1 | inactive | inactive | inactive | inactive | inactive | – | inactive | inactive | inactive | inactive | inactive | – | inactive | inactive | – | inactive | inactive | inactive
Nc1nc2ccccc2[nH]1 | inactive | – | inactive | inactive | inactive | – | – | inactive | – | inactive | inactive | – | inactive | – | inactive | – | – | inactive
NC(N)=NC(=O)Cc1c(Cl)cccc1Cl | – | – | – | inactive | inactive | inactive | – | – | inactive | inactive | inactive | inactive | inactive | inactive | inactive | inactive | inactive | –
C=CC(=O)OCCCCCCOC(=O)C=C | 49.6 µM (active) | inactive | inactive | inactive | – | – | 44.2 µM (active) and inactive | inactive | inactive | inactive | inactive | – | inactive | – | – | – | – | –
C=CC(=O)OCCCCCCCC | inactive | inactive | inactive | inactive | inactive | – | – | inactive | inactive | inactive | inactive | – | inactive | inactive | inactive | inactive | inactive | –
CCOc1ccccc1C(N)=O | inactive | – | inactive | inactive | inactive | – | inactive | inactive | inactive | inactive | inactive | inactive | inactive | inactive | inactive | inactive | inactive | inactive
Cc1c(O)cccc1C(=O)N[C@@H](CSc1ccccc1)[C@H](O)CN1C[C@H]2CCCC[C@H]2C[C@H]1C(=O)NC(C)(C)C | 7.56 µM (active) and 18.8 µM (active) | 15.1 µM (active) and 23.7 µM (active) | 6.74 µM (active) and 26.6 µM (active) | 19 µM (active) and 26.6 µM (active) | – | – | 15.1 µM (active) and 26.6 µM (active) | 23.9 µM (active) and 21.3 µM (active) | – | inactive | – | 23.7 µM (active) and 9.44 µM (active) | inactive | inactive | – | – | – | inactive
CNCCC(Oc1ccc(C(F)(F)F)cc1)c1ccccc1 (stereo not drawn) | 27.2 µM (active) and 29.8 µM (active) | 17.2 µM (active) and 21.1 µM (active) | 21.6 µM (active) | 48.4 µM (active) | inactive | – | 48.4 µM (active) and inactive | – | inactive | inactive | inactive | – | inactive | – | – | – | – | –
OCC(CO)N[C@H]1C[C@](O)(CO)[C@@H](O)[C@H](O)[C@H]1O | inactive | inactive | – | inactive | inactive | – | inactive | inactive | inactive | inactive | inactive | inactive | inactive | inactive | inactive | inactive | inactive | inactive
